Source: PubChem BioAssay
Rows were chosen to be rich in hits. Some 0.4% of all compounds tested hit in one or more screens of this group.
EPAC1 antag = qHTS for Antagonist of cAMP-regulated guanine nucleotide exchange factor 3 (EPAC1): primary screen; Rap guanine nucleotide exchange factor 3 (Homo sapiens), O95398; EPAC1 GEF assay, Rap1b-BODIPY-GDP exchange fluorescence; Potency, µM (titrated, usually from 115 µM), for the others: at the highest dose activity change, negative = inhibition, hits mostly inhibitors; actives 0.14% (n = 360,000);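 also: plate controls were vehicle for no effect and positive control for full effect; nearly all actives have a fitted effect of over 50% in size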
EPAC2 ag = qHTS for Agonist of cAMP-regulated guanine nucleotide exchange factor 4 (EPAC2): primary screen; EPAC2 activation, biochemical qHTS; response scale: 100% = 6.5 mM cAMP response; Potency, µM (doses to about 154 µM), for the others: top-dose activation, usual class: activators; actives 0.079% (n = 360,000); AID 720711, 2013; also: nearly all actives have a fitted effect of over 50% in size
Target sequence (Q8WZA2 whole entry, looked up): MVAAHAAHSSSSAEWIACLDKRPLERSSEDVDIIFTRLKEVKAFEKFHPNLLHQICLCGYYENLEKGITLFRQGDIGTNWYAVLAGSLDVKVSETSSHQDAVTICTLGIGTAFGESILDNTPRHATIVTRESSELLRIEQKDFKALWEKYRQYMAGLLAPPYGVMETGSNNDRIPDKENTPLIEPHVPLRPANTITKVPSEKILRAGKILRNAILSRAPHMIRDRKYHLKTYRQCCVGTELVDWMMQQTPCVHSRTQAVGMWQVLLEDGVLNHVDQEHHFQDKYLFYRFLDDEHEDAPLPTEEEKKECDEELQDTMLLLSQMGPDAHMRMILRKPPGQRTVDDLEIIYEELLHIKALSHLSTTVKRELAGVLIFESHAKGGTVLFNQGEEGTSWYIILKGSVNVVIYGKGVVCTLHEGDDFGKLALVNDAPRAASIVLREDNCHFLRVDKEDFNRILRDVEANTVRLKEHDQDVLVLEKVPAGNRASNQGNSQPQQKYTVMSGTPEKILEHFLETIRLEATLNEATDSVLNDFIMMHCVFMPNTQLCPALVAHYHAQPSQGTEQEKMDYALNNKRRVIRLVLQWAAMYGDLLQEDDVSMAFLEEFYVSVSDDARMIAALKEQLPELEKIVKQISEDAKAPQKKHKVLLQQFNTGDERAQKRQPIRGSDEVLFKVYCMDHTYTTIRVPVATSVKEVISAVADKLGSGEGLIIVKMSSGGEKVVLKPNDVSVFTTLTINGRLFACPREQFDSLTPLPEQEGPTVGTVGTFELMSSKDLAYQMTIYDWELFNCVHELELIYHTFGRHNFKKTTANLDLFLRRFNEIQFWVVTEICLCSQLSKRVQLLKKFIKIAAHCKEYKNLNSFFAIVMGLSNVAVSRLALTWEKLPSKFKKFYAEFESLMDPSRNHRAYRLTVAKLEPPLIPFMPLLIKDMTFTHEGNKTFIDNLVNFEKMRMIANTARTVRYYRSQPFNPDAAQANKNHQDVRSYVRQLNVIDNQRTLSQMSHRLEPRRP
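EPAC2 (100 nM) mixed with Rap1B loaded with BODIPY-GDP (250 nM) plus 50 uM unlabeled GDP; compounds pinned in, 5 min RT, then read every 5 min for 30 min (ex 480, em 540 nm). Normalized to cAMP control.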
EPAC1 ag = qHTS for Agonist of cAMP-regulated guanine nucleotide exchange factor 3 (EPAC1): primary screen; EPAC1 agonist qHTS, biochemical assay; response scale: 100% = response to 6.5 mM cAMP; AID 720707, 2013; Potency, µM (titrated, usually from 154 µM), for inactives: at the highest dose activation, most hits filed as activators; actives 0.073% (n = 360,000); Rap guanine nucleotide exchange factor 3 (Homo sapiens), O95398; also: nearly all actives have a fitted effect of over 60% in size
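EPAC1 100 nM, Rap1B–BODIPY-GDP 250 nM, unlabeled GDP 50 uM; compound titration; 5 min RT; kinetic read ex480/em540 at 5-min intervals ×30 min; data normalized to 6.5 mM cAMP agonist control.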
B2AR arrestin = qHTS assay of beta-arrestin-biased ligands of beta2-adrenergic receptor. beta-arrestin recruitment to beta2AR, cell-based reporter. Potency, µM (highest dose often 46.1 µM), for inactives: top-dose activation, actives largely listed as activators. actives 0.02% (n = 330,000). AID 492947, 2010;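 also: 0% = DMSO controls and full agonism = EC100 isoproterenol or metaproterenol; nearly all actives have a fitted effect of over 65% in size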
EPAC2 antagonist = qHTS for Antagonist of cAMP-regulated guanine nucleotide exchange factor 2 (EPAC2): primary screen; Rap guanine nucleotide exchange factor 4 (Homo sapiens), Q8WZA2; EPAC2 GEF exchange of Rap1B-BODIPY-GDP, fluorescence; Potency, µM (doses to about 114 µM), for inactives: at the highest dose activity, negative = inhibition, actives largely listed as inhibitors; actives 0.18% (n = 360,000); also: % is scaled to controls: 0 for no effect and ±100 for the full control effect; nearly all actives have a fitted effect of over 45% in size
Active calls of the source: *; [ ] = another dose, or the depositor's remark. Calls follow the shape of the dose curve; as a rule, active = well fitted curve in the direction sought with a large enough effect; inconclusive = small, poorly fitted or top-dose-only effect, or another doubt; inactive = no such curve, though single readings can be large; an effect the other way counts as inactive or inconclusive. Potency is read from the fitted curve at half-maximal effect.

Results for COc1ccccc1NC(=O)c1ccc2c(c1)N(CC#N)C(=O)C(C)(C)O2 ?
EPAC1 antag: 4%; EPAC2 ag: 2%; EPAC1 ag: -2%; B2AR arrestin: 1%; EPAC2 antagonist: -1%

How did Cc1ccc(S(=O)(=O)N2CCN(c3ccccc3)CC2)s1 do in these assays?
EPAC1 antag: 1%; EPAC2 ag: 14%; EPAC1 ag: 2%; B2AR arrestin: 0%; EPAC2 antagonist: -6%

What do the screens show for `O=C(N=c1ccn(-c2nc3ccccc3nc2NS(=O)(=O)c2ccc(Cl)cc2)cc1)c1cccs1`?
EPAC1 antag: -22%; EPAC2 ag: 3%; EPAC1 ag: -6%; B2AR arrestin: -1%; EPAC2 antagonist: 14%

How did COc1ccc(-c2nn(-c3ccccc3)cc2C(=O)N2CCN(C(=O)c3ccco3)CC2)cc1 do in these assays?
EPAC1 antag: -2%; EPAC2 ag: 2%; EPAC1 ag: 2%; B2AR arrestin: 0%; EPAC2 antagonist: -1%

What do the screens show for `CCCN(CC(=O)Nc1ccccc1C)C(=O)c1oc2ccc(OCC)cc2c1C`?
EPAC1 antag: -16%; EPAC2 ag: -11%; EPAC1 ag: 126µM*; B2AR arrestin: -1%; EPAC2 antagonist: -3%

What do the screens show for `C/C(=N\NC(=O)CCC(=O)Nc1ccc(C)c(C)c1)C1CC1`?
EPAC1 antag: 13%; EPAC2 ag: 8%; EPAC1 ag: 15%; B2AR arrestin: 3%; EPAC2 antagonist: -3%

Results for COc1ccc(C(=O)Nc2ccccc2-c2nnn(CC(N)=O)n2)cc1 ?
EPAC1 antag: 89µM*; EPAC2 ag: -3%; EPAC1 ag: -10%; EPAC2 antagonist: -4%

Results for CCn1c(/C=C/N(C(C)=O)c2ccccc2)[n+](CC)c2ccc(Cl)cc21 ?
EPAC1 antag: 0%; EPAC2 ag: 2%; EPAC1 ag: 1%; B2AR arrestin: -1%; EPAC2 antagonist: 12%

Results for COC(CNC(=O)c1ccc2c3c(onc13)-c1ccccc1C2=O)OC ?
EPAC1 antag: inconclusive; EPAC2 ag: 50µM*; EPAC1 ag: 56µM*; B2AR arrestin: 7%; EPAC2 antagonist: inconclusive

What do the screens show for `CCN1CCN(Cc2c(O)ccc3c2O/C(=C\C=C\c2ccccc2OC)C3=O)CC1`?
EPAC1 antag: 46%; EPAC2 ag: inconclusive; EPAC1 ag: 56µM*; B2AR arrestin: -1%; EPAC2 antagonist: 89%

What do the screens show for `O=C(NCC(F)(F)F)c1cc2c(c(-c3cccc(-c4ccccc4F)c3)n1)[C@H](CCO)N(C(=O)CC1CC1)C2`?
EPAC1 antag: -23%; EPAC2 ag: 7%; EPAC1 ag: 6%; EPAC2 antagonist: -17%

Results for COc1ccc(OC)c(/C=C/c2nc3ccccc3[nH]c2=O)c1 ?
EPAC1 antag: 68%; EPAC2 ag: inconclusive; EPAC1 ag: 89µM*; B2AR arrestin: 0%; EPAC2 antagonist: 58%

What do the screens show for `CC(=O)Nc1ncc(Sc2ccc([N+](=O)[O-])cc2)s1`?
EPAC1 antag: 0%; EPAC2 ag: -9%; EPAC1 ag: -6%; EPAC2 antagonist: -12%

What do the screens show for `Cc1cccc(CNC(=O)C2CCC(=O)N(CC3CCCCC3)C2)c1` (stereo unspecified)?
EPAC1 antag: 7%; EPAC2 ag: -1%; EPAC1 ag: 1%; EPAC2 antagonist: 6%

What do the screens show for `N#Cc1cccc(NC(=O)c2cc(C3CCCCN3C(=O)c3ccccn3)on2)c1` (stereo unspecified)?
EPAC1 antag: -15%; EPAC2 ag: 7%; EPAC1 ag: 3%; EPAC2 antagonist: -17%

What do the screens show for `CC1CCC(NC(=O)CN(C)CC(=O)Nc2ccc(F)cc2)CC1` (stereo unspecified)?
EPAC1 antag: -5%; EPAC2 ag: -10%; EPAC1 ag: -1%; B2AR arrestin: 0%; EPAC2 antagonist: 12%

What do the screens show for `O=C1NC(=S)SC1=Cc1ccccc1Cl`?
EPAC1 antag: inconclusive; EPAC2 ag: 12%; EPAC1 ag: -1%; EPAC2 antagonist: 35µM*

What do the screens show for `CCCCOc1c(Br)cc(/C=N/O)cc1OCC`?
EPAC1 antag: inconclusive; EPAC2 ag: -3%; EPAC1 ag: -10%; B2AR arrestin: -1%; EPAC2 antagonist: 28µM*

What do the screens show for `CCCCCCOC(=O)C(C#N)c1nc2ccccc2nc1N1CCCCC1` (stereo unspecified)?
EPAC1 antag: 95%; EPAC2 ag: 19%; EPAC1 ag: 112µM*; B2AR arrestin: 0%; EPAC2 antagonist: -4%

What do the screens show for `O=C1c2ccccc2-c2onc3ccc(NCc4ccco4)c1c23`?
EPAC1 antag: 102%; EPAC2 ag: inconclusive; EPAC1 ag: inconclusive; B2AR arrestin: 0%; EPAC2 antagonist: 252%

Results for CCOc1ccc(S(=O)(=O)Nc2nc3ccccc3nc2-n2ccc(=NC(=O)c3cccs3)cc2)cc1 ?
EPAC1 antag: -14%; EPAC2 ag: 100µM*; EPAC1 ag: inconclusive; B2AR arrestin: 0%; EPAC2 antagonist: 41%

How did CC[n+]1c(/C=C/C=C/N(C(C)=O)c2ccccc2)sc2ccccc21 do in these assays?
EPAC1 antag: 18%; EPAC2 ag: 100µM*; EPAC1 ag: inconclusive; B2AR arrestin: 0%; EPAC2 antagonist: 92%

Results for CC1=C(C(=O)OCc2ccc3c(c2)OCO3)C(c2ccccc2)NC(=O)N1 (stereo unspecified) ?
EPAC1 antag: 2%; EPAC2 ag: 100µM*; EPAC1 ag: 7%; B2AR arrestin: -1%; EPAC2 antagonist: -7%

How did O=C(CN1C(=O)/C(=C2/SC(=S)N(CCS(=O)(=O)O)C2=O)c2ccccc21)Nc1cccc(C(F)(F)F)c1 do in these assays?
EPAC1 antag: 40µM*; EPAC2 ag: -6%; EPAC1 ag: 0%; B2AR arrestin: 0%; EPAC2 antagonist: 56µM*

How did CSc1ccc(/C=C/C(=O)N2CCN(c3ccccn3)CC2)cc1 do in these assays?
EPAC1 antag: -3%; EPAC2 ag: 5%; EPAC1 ag: -3%; B2AR arrestin: -1%; EPAC2 antagonist: 2%

What do the screens show for `CC(C)(C)NC(=S)NNC(=O)c1cccc(Br)c1`?
EPAC1 antag: -8%; EPAC2 ag: -1%; EPAC1 ag: -4%; B2AR arrestin: 6.3µM*; EPAC2 antagonist: 1%

Results for COC(=O)c1cnc(N)s1 ?
EPAC1 antag: -11%; EPAC2 ag: 6%; EPAC1 ag: -2%; EPAC2 antagonist: 7%
